Screening data as filed in PubChem BioAssay.
KCNQ2 block: inhibitors of rat KCNQ2 potassium channel; CHO-K1 KCNQ2, FluxOR thallium flux, 20 min; hits give low values; B-score at 10 µM; 310,000 compounds, 1.1% hits; AID 2156;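 active means fluorescence ratio B-score at most minus 3 library SDs, with starting brightness B-score within 2 library SDs, cut at about -5.5 in these data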
Target sequence (O88943 whole entry, looked up): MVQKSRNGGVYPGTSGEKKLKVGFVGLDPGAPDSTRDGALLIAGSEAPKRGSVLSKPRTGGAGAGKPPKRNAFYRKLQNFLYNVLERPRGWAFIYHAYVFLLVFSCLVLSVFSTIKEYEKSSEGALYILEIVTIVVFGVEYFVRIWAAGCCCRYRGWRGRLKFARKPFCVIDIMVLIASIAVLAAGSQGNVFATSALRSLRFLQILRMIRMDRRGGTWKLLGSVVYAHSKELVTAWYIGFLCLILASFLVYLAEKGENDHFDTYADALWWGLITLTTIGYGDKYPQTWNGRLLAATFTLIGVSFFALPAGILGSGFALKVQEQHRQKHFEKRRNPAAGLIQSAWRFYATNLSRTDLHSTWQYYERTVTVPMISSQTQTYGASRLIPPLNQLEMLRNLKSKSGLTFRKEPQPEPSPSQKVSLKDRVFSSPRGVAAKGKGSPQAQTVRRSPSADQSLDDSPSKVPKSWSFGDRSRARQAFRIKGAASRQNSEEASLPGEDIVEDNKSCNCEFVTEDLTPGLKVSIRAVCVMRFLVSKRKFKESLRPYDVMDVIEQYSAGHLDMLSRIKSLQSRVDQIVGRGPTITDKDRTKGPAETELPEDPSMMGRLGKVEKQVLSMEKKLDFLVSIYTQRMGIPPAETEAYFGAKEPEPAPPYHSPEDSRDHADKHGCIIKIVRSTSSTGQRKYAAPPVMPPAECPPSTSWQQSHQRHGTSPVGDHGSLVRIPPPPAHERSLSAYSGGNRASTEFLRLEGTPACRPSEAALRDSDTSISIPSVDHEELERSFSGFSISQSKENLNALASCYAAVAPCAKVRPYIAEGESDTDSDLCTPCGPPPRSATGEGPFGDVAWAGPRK
KCNQ2 pot: enhances the rat KCNQ2 potassium channel; O88943; CHO-K1 KCNQ2, FluxOR thallium flux fluorescence; hits give high values; B-score at 10 µM; 310,000 compounds, 0.54% hits; AID 2239;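 active means fluorescence ratio B-score at least 3 SD of library B-scores, with initial fluorescence B-score within 3 of them, cut at about 5.3 in these data; same plate scores as AID 2156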;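 further: B-score of peak minus minimum over baseline fluorescence ratio after K+ and Tl+ stimulus; positive B-score means potentiation of KCNQ2 with more thallium influx and brighter signal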
The depositor's hits bear a star; i = inactive; nt = no result given. Rows were chosen to be rich in hits. Some 1.6% of all compounds tested hit in one or more screens of this group.

SMILES	KCNQ2 block	KCNQ2 pot
COc1ccc(NC(=O)NCCCN2CCC(Cc3ccccc3)CC2)cc1	i	nt
COc1ccc2[nH]c3c(N4CC(C)OC(C)C4)ncnc3c2c1 (centres undefined)	i	0.36
Cn1c(=O)c([N+](=O)[O-])c(NCCCn2ccnc2)c2ccccc21	i	nt
CCC1=Nc2cc(C(=O)N3CCCCC3)ccc2Sc2ccc(C)cc21	-5.87*	-5.87
O=C(Cn1nnc2ccccc2c1=O)Nc1cccc(S(=O)(=O)N2CCOCC2)c1	i	1.02
CC1CN(C(=O)c2ccc(COc3ccc(C(C)C)cc3)o2)CC(C)O1 (centres undefined)	i	nt
Cc1ccc(NC(=O)COC(=O)Cc2cccs2)cc1S(=O)(=O)N1CCOCC1	i	nt
CCN(CC(=O)NC(C)(C)C)Cc1cc(=O)n2c(-c3ccccc3)csc2n1	i	0.13
CCOc1ccc2nc(SC3CC(=O)N(c4ccc(C)cc4)C3=O)sc2c1 (centres undefined)	i	nt
COc1cc(C(=O)OC2CC3CCC2(C)C3(C)C)ccc1OC(C)=O (centres undefined)	-5.68*	-5.68
CCOc1ccc(NC(=O)CN(C)C(=O)CSCc2ccc(C)cc2)cc1OCC	i	nt
Cc1ccc(S(=O)(=O)NCCC(=O)N2CCCCCC2)cc1	i	0.07
Cc1ccc(C2=NOC(=O)/C2=C\c2ccccc2)cc1	i	0.59
COc1ccccc1/C=C(/CC(=O)NCc1ccc(F)cc1)c1nc2ccccc2s1	-6.76*	-6.76
CCc1nc(SCC(=O)Nc2ccc(N(C)C)cc2)c2ccccc2n1	i	0.09
COc1ccc(C(=O)Nc2c(N)nc(SCC(=O)c3ccccc3)[nH]c2=O)cc1	i	nt
CN(C)c1ccc(NC(=O)CN2C(=O)CC(c3ccccc3)=Nc3ccccc32)cc1	i	1.92
CC(c1ccon1)N(C)C(=O)CCc1nnc(C2(c3ccc(Cl)cc3)CCC2)o1 (centres undefined)	i	1.86
O=c1c2ccccc2nc(-c2ccccc2)n1/N=C/c1ccc([N+](=O)[O-])cc1	-7.61*	-7.61
CCOC(=O)C1=C(C)NC(C)=C(C(=O)OC)C1c1cccc([N+](=O)[O-])c1 (centres undefined)	i	nt
COc1ccc(Cn2nnnc2C(c2cc3cc(C)cc(C)c3[nH]c2=O)N2CCOCC2)cc1 (centres undefined)	-6.66*	-6.66
O=C(O)/C=C/c1cccc(OCc2ccccc2)c1	i	0.1
COc1cc(C(=O)O)ccc1OCc1ccncc1	i	nt
Cc1cccnc1N1C(=O)c2ccc(C(=O)O)cc2C1=O	i	0.35
CCCc1ccc(S(=O)(=O)N(C)S(=O)(=O)c2ccc(F)cc2)cc1	i	nt
SMILES	KCNQ2 block	KCNQ2 pot
CC(C)Oc1ccc(S(=O)(=O)N2CCOCC2)cc1NC(=O)c1ccc(N2CCCC2=O)cc1	i	nt
Cc1ccc(C(c2nnnn2C(C)(C)C)N(Cc2ccco2)Cc2cccs2)cc1 (centres undefined)	-6.15*	-6.15
O=C1NN(c2ccccc2)C(=O)/C1=C\c1coc2ccc(O)cc2c1=O	-5.7*	-5.7
CCOC(=O)/C(C(=O)Nc1ccccc1Cl)=C1/NC(C)(C)Cc2ccccc21	-8.13*	-8.13
COc1ccc(C(C)=O)cc1CSc1nc2ccccc2c(=O)n1-c1ccccc1	i	nt
O=C(NC(=S)N1CCc2ccccc21)c1ccccc1Br	i	13.9*
Cn1c(=O)c([N+](=O)[O-])c(-n2ccnc2)c2ccccc21	-6.05*	-6.05
Fc1ccc(Br)cc1C1C=C(c2ccc(Br)s2)Nc2ncnn21 (centres undefined)	i	nt
O=c1ccc(N=Nc2ccccc2)ccc1O	i	19.2*
Cc1nc(C(=O)Nc2ccc(Cl)cc2Cl)nn1-c1cc(OC(C)C)c(Cl)cc1Cl	i	nt
CN(c1ccc(OCC(=O)NCCc2ccccc2)cc1)S(=O)(=O)c1ccc(Cl)cc1	i	nt
CC(=O)c1ccc(NC(=O)CCCN2C(=O)COc3ccc(C)cc32)cc1	i	nt
CCN(c1ccccc1)S(=O)(=O)c1cc(C(=O)Nc2ccc(Br)cc2)ccc1F	-6.2*	-6.2
Cc1cc(C)nc(NS(=O)(=O)c2ccc(NC(=O)CSc3nc(-c4ccccc4)c(C#N)c(=O)[nH]3)cc2)n1	i	0.89
CN(c1ccccc1)S(=O)(=O)c1cccc(C(=O)OCC(=O)NCc2ccco2)c1	i	1.31
N#C/C(=C\c1ccc(Cl)cc1)c1n[nH]c(Cn2cncn2)n1	i	nt
COc1ccccc1NC(=O)COc1ccccc1C(=O)c1cnn(-c2ccccc2)c1	-6.05*	-6.05
N#Cc1c(NCCCO)nc(-c2ccccc2)c2c1CCCC2	i	1.11
O=C(CN1CCN(c2cccc(Cl)c2)CC1)c1ccc(O)cc1O	i	0.12
CN(CC1CCCN(CCc2cccc(C(F)(F)F)c2)C1)C(=O)c1cc2ccccc2o1 (centres undefined)	-6.97*	-6.97
